For twelve molecules, growth results are on record in PubChem BioAssay (NCI).

Among the test systems are SR leukemia; RPMI-8226 leukemia; OVCAR-8 ovarian; OVCAR-5 ovarian; OVCAR-4 ovarian; SK-OV-3 ovarian; IGROV1 ovarian; OVCAR-3 ovarian; HS 578T breast; NCI/ADR-RES ovarian.
Experiment in all cases: NCI-60 one-dose screen, 48 h (100 = growth as untreated, 0 = no growth, -100 = all killed)
What all share (settings): 10 µM unless noted

SMILES strings stand for the structures. This is part of a sample that, as a whole, favours compounds with a hit. Of some 83,000 tested, about 20% had one in any assay.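 Single-dose data. Exposure time 48 hours. Values below 10 considered active.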 Unmarked numbers belong to inactive results. Active and inactive are the calls of the source.

Consider `Cc1cc2nc3c4cc(C=O)ccc4n(CCN(C)C)c3nc2cc1C`, for which the growth with SR leukemia was 3.27% (active); in the assay with RPMI-8226 leukemia, -22.6% (active); in the assay on OVCAR-8 ovarian, 17.6%; in the assay on OVCAR-5 ovarian it was 22.5%; in the assay on OVCAR-4 ovarian, 23.8%; in the assay on SK-OV-3 ovarian it was 26.8%. In addition, the growth is 5.83% (active) in the assay on IGROV1 ovarian, 22.7% in the assay on OVCAR-3 ovarian, 51.6% in the assay on HS 578T breast and 18.5% with NCI/ADR-RES ovarian.

Consider `Brc1ccc2[nH]cc(-c3cncn3CCc3ccccc3)c2c1`, for which the growth was 40.7% with SR leukemia; 29.7% in the assay with RPMI-8226 leukemia; 66.9% with OVCAR-8 ovarian; 71% in the assay on OVCAR-5 ovarian; 25.9% with OVCAR-4 ovarian; 64.9% in the assay with SK-OV-3 ovarian. In addition, the growth is 76.9% in the assay with IGROV1 ovarian, 36.7% with OVCAR-3 ovarian, 12.8% in the assay with HS 578T breast and 49.6% in the assay on NCI/ADR-RES ovarian.

In the case of `COc1ccc(C/C(C)=C(/c2ccc(OCCCN(C)C)cc2)c2ccc(OC(C)=O)cc2)cc1`, the growth is 9.44% (active) with SR leukemia; 79.2% in the assay with RPMI-8226 leukemia; 95.5% in the assay on OVCAR-8 ovarian; 85.7% in the assay with OVCAR-5 ovarian; 79.6% in the assay with OVCAR-4 ovarian; 88% in the assay on SK-OV-3 ovarian. The growth in the assay with IGROV1 ovarian was 58.4%; with OVCAR-3 ovarian, 91.1%; with HS 578T breast it was 64.1%; in the assay with NCI/ADR-RES ovarian, 92.3%.

Turning to `N#C/C(=C\c1c(-c2ccccc2)[nH]c2ccccc12)C(=O)c1ccc(Cl)cc1`, the growth was 48.6% in the assay on SR leukemia; -9.73% (active) in the assay with RPMI-8226 leukemia; 46.6% with OVCAR-8 ovarian; 62.5% in the assay with OVCAR-5 ovarian; -11.2% (active) with OVCAR-4 ovarian; 53.3% with SK-OV-3 ovarian. For the same molecule, the growth was 59% with IGROV1 ovarian, -33.2% (active) in the assay with OVCAR-3 ovarian, 4.84% (active) in the assay with HS 578T breast and -2.46% (active) with NCI/ADR-RES ovarian.

`O=[N+]([O-])c1cc(Br)c2cccc3c2c1CC3`: the growth is 93.3% with SR leukemia; 109% with RPMI-8226 leukemia; 97% with OVCAR-8 ovarian; 99.4% in the assay with OVCAR-5 ovarian; 104% in the assay on OVCAR-4 ovarian; 114% in the assay on SK-OV-3 ovarian. Moreover, the growth with IGROV1 ovarian was 111%; with OVCAR-3 ovarian, 108%; with HS 578T breast, 130%; in the assay with NCI/ADR-RES ovarian it was 114%.

Regarding `CC(=O)CCC(=O)OCc1cc(=O)c(O)co1`, the growth was 86.4% in the assay with SR leukemia; 107% with RPMI-8226 leukemia; 108% in the assay on OVCAR-8 ovarian; 93.5% with OVCAR-5 ovarian; 112% in the assay with OVCAR-4 ovarian; 128% in the assay on SK-OV-3 ovarian. The growth is 98.6% in the assay on IGROV1 ovarian, 106% with OVCAR-3 ovarian, 103% in the assay with HS 578T breast and 98.3% with NCI/ADR-RES ovarian.

For `CCCCCN1C=C/C(=C\C(=O)n2ccc3ccccc32)c2ccccc21`, the growth was 82.8% in the assay with SR leukemia; 73.7% in the assay on RPMI-8226 leukemia; 93.6% with OVCAR-8 ovarian; 93.7% in the assay with OVCAR-5 ovarian; 71.6% with OVCAR-4 ovarian; 78.5% in the assay on SK-OV-3 ovarian. For the same molecule, the growth with IGROV1 ovarian is 65.5%; in the assay with OVCAR-3 ovarian it was 86.4%; in the assay on HS 578T breast, 92.2%; in the assay with NCI/ADR-RES ovarian it was 94.3%.

Turning to `C=C1C(=O)O[C@H]2[C@H]1CC/C(COC(=O)NCCc1c[nH]c3ccc(OC)cc13)=C\CC[C@@]1(C)O[C@@H]21`, the growth in the assay on SR leukemia was 11.6%; in the assay with RPMI-8226 leukemia it was -18.4% (active); in the assay on OVCAR-8 ovarian, 20.4%; in the assay with OVCAR-5 ovarian, 51.8%; with OVCAR-4 ovarian, -13.1% (active); in the assay on SK-OV-3 ovarian, 118%. Further, the growth in the assay with IGROV1 ovarian was -5.2% (active); in the assay on OVCAR-3 ovarian, -74.3% (active); in the assay on HS 578T breast, 79.9%; in the assay with NCI/ADR-RES ovarian, 83.5%.

Take `NC(=S)N1N=C(c2ccccc2)CC1c1cn(-c2ccccc2)nc1-c1ccc(OCc2ccccc2)cc1` (stereo not given): the growth in the assay with SR leukemia is 109%; in the assay on RPMI-8226 leukemia it was 90.9%; in the assay with OVCAR-8 ovarian it was 96.4%; with OVCAR-5 ovarian, 104%; in the assay with OVCAR-4 ovarian, 109%; in the assay with SK-OV-3 ovarian it was 112%. In addition, the growth in the assay on IGROV1 ovarian is 113%; with OVCAR-3 ovarian it was 110%; with HS 578T breast it was 96.3%; in the assay on NCI/ADR-RES ovarian it was 112%.

Take `CCCCCC(=O)Oc1ccc(/C(=C(/C)Cc2ccc(OC)cc2)c2ccc(OCCCN(C)C)cc2)cc1`: the growth was 10.9% in the assay with SR leukemia; 82.7% with RPMI-8226 leukemia; 96.2% with OVCAR-8 ovarian; 96.4% in the assay with OVCAR-5 ovarian; 71.4% with OVCAR-4 ovarian; 81.5% with SK-OV-3 ovarian. Also, the growth in the assay on IGROV1 ovarian was 63.9%; in the assay with OVCAR-3 ovarian, 86.5%; in the assay on HS 578T breast, 59.9%; in the assay with NCI/ADR-RES ovarian, 88.2%.

In the case of `COC(=O)N[C@H]1CCc2c(Cl)c(OC)c(OC)c(OC)c2-c2ccc(SC)c(=O)cc21`, the growth in the assay on SR leukemia was 2.15% (active); with RPMI-8226 leukemia, -5.28% (active); in the assay on OVCAR-8 ovarian it was 15.4%; with OVCAR-5 ovarian, 38.5%; in the assay with OVCAR-4 ovarian, 39.5%; with SK-OV-3 ovarian it was 40.3%. For the same molecule, the growth in the assay with IGROV1 ovarian is 9.16% (active); with OVCAR-3 ovarian, -46.2% (active); in the assay on HS 578T breast, 9.58% (active); in the assay with NCI/ADR-RES ovarian, 7.43% (active).

For the molecule `COc1cc(F)c(/C=C/c2cc(/C=C/c3cc(OC)c(OC)cc3F)on2)cc1OC`, the growth is 46.9% with SR leukemia; 68.2% with RPMI-8226 leukemia; 87.1% in the assay with OVCAR-8 ovarian; 97.6% with OVCAR-5 ovarian; 101% in the assay with OVCAR-4 ovarian; 105% in the assay with SK-OV-3 ovarian. For the same molecule, the growth in the assay with IGROV1 ovarian is 79.5%; with OVCAR-3 ovarian, 36.1%; in the assay with HS 578T breast, 89.2%; with NCI/ADR-RES ovarian it was 89.3%.
